According to PubChem BioAssay (NCI):
This is part of a sample that, as a whole, favours compounds with a hit. Of some 83,000 tested, about 20% had one in any assay.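 48-hour exposure, single concentration, 96-well plates; percent growth endpoint where 0 means no net growth. Active: below 10.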 Unmarked numbers belong to inactive results. Calls of active or inactive are those of the source.

Columns and labels:
Experiment in all cases: NCI-60 one-dose screen, 48 h (100 = growth as untreated, 0 = no growth, -100 = all killed)
Details in all cases: 10 µM unless noted
[1] = system: DU-145 prostate
[2] = system: K-562 leukemia
[3] = system: MALME-3M melanoma
[4] = system: MDA-MB-231 breast
[5] = system: RXF 393 renal
[6] = system: SF-268 CNS
[7] = system: SF-295 CNS
[8] = system: SF-539 CNS
[9] = system: M14 melanoma
[10] = system: HCT-15 colon
[11] = system: HT29 colon
[12] = system: SNB-75 CNS
[13] = system: SNB-19 CNS
[14] = system: U251 CNS
[15] = system: PC-3 prostate
[16] = system: SK-MEL-5 melanoma
[17] = system: UACC-62 melanoma
[18] = system: LOX IMVI melanoma
[19] = system: SK-MEL-28 melanoma

Row | SMILES | growth [1] | growth [2] | growth [3] | growth [4] | growth [5] | growth [6] | growth [7] | growth [8] | growth [9] | growth [10] | growth [11] | growth [12] | growth [13] | growth [14] | growth [15] | growth [16] | growth [17] | growth [18] | growth [19]
1 | O=[N+]([O-])c1ccc(S(=O)(=O)N2CCN(c3ccnc4cc(Cl)ccc34)CC2)c([N+](=O)[O-])c1 | 92.3% | 18% | 76.2% | 85.3% | 74% | 86% | 100% | 93.5% | 92.2% | 66.6% | 93.5% | 73.8% | 98.2% | 93.9% | 95.1% | 98.8% | 81.8% | 32% | 108%
2 | CCN(CC)CCSc1c2ccc(Cl)cc2nc2ccc(OC)cc12 | -38% (active) | 9.42% (active) | 101% | 51.9% | 116% | 96.7% | 105% | 99.6% | 79% | 47.4% | 34.8% | 110% | 92% | 93% | 91.4% | 103% | 93.2% | 36.7% | 113%
3 | CNC(=O)c1cc(Oc2ccc3c(c2)sc2nc(-c4ccc(Cl)cc4)cn23)ccn1 | 96.3% | 85.8% | 72.7% | 77% | 83.5% | 63.3% | 80.1% | 76% | 94.7% | 83.6% | 105% | 47.9% | 54% | 69.5% | 78.8% | 87.4% | 85.1% | 87.4% | 104%
4 | Cc1c(C(=O)NCc2ccccc2)[n+](=O)c2cc(F)ccc2n1[O-] | 99.8% | 214% | 114% | 111% | 33.1% | 111% | 88.4% | 103% | 99.5% | 111% | 94.4% | 76.7% | 108% | 102% | 81.9% | 86.7% | 104% | 97.4% | 91.3%
5 | CC(=O)/C=C/c1cc2cc(Cl)ccc2[nH]c1=O | 69.8% | 50.5% | 97.2% | 84% | 79.1% | 81.2% | 96.9% | 85.4% | 91.2% | 76% | 76.8% | 102% | 68.8% | 62.1% | 77.5% | 96.5% | 80.8% | 69.1% | 99.9%
6 | CCCCCCCN(CCCCCCC)C(=N)c1ccc(OC)c2ccccc12 | -96.4% (active) | -47.9% (active) | -72% (active) | -77.2% (active) | -94.5% (active) | -91% (active) | -89.9% (active) | -88% (active) | -85.9% (active) | -81.4% (active) | -78.8% (active) | -98.2% (active) | -80.7% (active) | -90.5% (active) | -92.3% (active) | -93.2% (active) | -76.5% (active) | -98.7% (active) | -82.9% (active)
7 | CCCCCCOc1ccc(C2(Cl)c3ccccc3N(C)c3ccccc32)cc1 | 55.7% | 48.8% | -21.5% (active) | 32.7% | 57% | 49.5% | 28.9% | 89.3% | 12.9% | 44.7% | 35.1% | 63.3% | 47.1% | -8.78% (active) | 21.8% | 33.2% | 38.1% | -33.8% (active) | 24.5%
8 | C/C(=C\c1csc(C)n1)[C@@H]1C[C@@H]2O[C@]2(C)CCC[C@H](C)[C@H](O)[C@@H](C)C(=O)C(C)(C)[C@@H](O)CC(=O)N1 | -78.9% (active) | 1.67% (active) | 66.3% | -54.7% (active) | -83.3% (active) | -47.8% (active) | -64.6% (active) | -87.4% (active) | -44.1% (active) | -93.4% (active) | -10.4% (active) | -19.4% (active) | -41.4% (active) | -100% (active) | -63.9% (active) | -89.9% (active) | -93.7% (active) | -100% (active) | -43.3% (active)
9 | CCOP(=O)(CCN1CCN(CCCCCOc2cc3c(cc2OC)C(=O)N2CCC[C@H]2C=N3)CC1)OCC | 91.5% | 35.7% | 119% | 74.3% | 46% | 57% | 97.3% | 53.5% | 91.8% | 104% | 80.4% | 65.5% | 91.5% | 30.1% | 76.2% | 83.9% | 94.6% | 22% | 120%
10 | Cc1nc2scc(-c3ccccc3)n2c(=O)c1CCO | 108% | 98.4% | 102% | 97.3% | 106% | 97.5% | 102% | 100% | 101% | 96.1% | 103% | 71.6% | 98.3% | 103% | 87.7% | 100% | 97.6% | 92.3% | 113%
11 | CCN(CC)CCCNc1nc(C)cc(Nc2ccc3nc(C)cc(N)c3c2)n1 | 116% | 106% | 107% | 103% | 117% | 92.9% | 95.1% | 103% | 96.6% | 105% | 92.5% | 90.9% | 108% | 100% | 76% | 112% | 117% | 95.6% | 111%
12 | CN(C)C/C=C/C(=O)Nc1cc2c(Nc3cccc(Cl)c3F)ncnc2cc1OCCOC(F)F | 31.3% | 18.1% | 38.5% | 17.6% | 6.09% (active) | 41.9% | 55.2% | 36.7% | 67.5% | 21.8% | 18.2% | 1.35% (active) | 57.1% | 50.3% | 40.2% | 73.4% | 53.5% | 43.9% | 78.2%
13 | COC(=O)CC/C(C)=N\Nc1ccc([N+](=O)[O-])cc1 | 85.5% | 4.87% (active) | 104% | 79.6% | 101% | 72.4% | 72.4% | 65.8% | 20.4% | 34.8% | 46.6% | 91.5% | 99.4% | 68.4% | 45.8% | 73.8% | 26.6% | 16.2% | 96%
14 | O=C(CSc1nc(-c2ccc(Cl)cc2)cn1-c1ccc(Cl)cc1)c1ccc(Br)cc1 | 90.9% | 86.4% | 94% | 60.1% | 67.9% | 78.1% | 52.1% | 84.7% | 89.1% | 85.2% | 66.9% | 44.4% | 77.8% | 37.5% | 50.3% | 94.9% | 72.1% | 73.4% | 87.1%
15 | Nc1nn2cc(-c3ccc(Cl)s3)nc2c2ccccc12 | 99% | 85.3% | 101% | 68.9% | 133% | 94.1% | 93.7% | 81.7% | 97% | 87.5% | 92% | 81.6% | 93% | 94.7% | 83.8% | 84% | 81.6% | 82.2% | 94.2%
16 | COc1cc(/C=C/C(=O)c2ccccc2O)ccc1OCCCOc1cc2c(cc1OC)C(=O)N1CCC[C@H]1C=N2 | 2.53% (active) | 76.3% | -73.1% (active) | -20.6% (active) | -44.6% (active) | 0.95% (active) | -11% (active) | -1.54% (active) | -7.64% (active) | -3.51% (active) | -41.4% (active) | -57.7% (active) | -1.67% (active) | -74.7% (active) | 10.7% | -76.5% (active) | -82.4% (active) | -60.8% (active) | -64.3% (active)
